Measured values: PubChem BioAssay AID748 (Sanford-Burnham Center for Chemical Genomics, 2007)
About 100 (0.1%) of roughly 96,000 compounds were called active.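 The calls were made as follows: active = displacement above 50% at 20 µM plus a fluorescence interference ratio under 1.5; inactive = the rest.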 Many of the other results were omitted from the sample, so actives are more common in it than they were. Results with a measured potency or affinity are listed apart.

What follows are compounds tested against Bcl-2-like protein 10 (Homo sapiens) (UniProt Q9HD36) (assay: displacers of TR3 peptide from Bcl-B, primary screen, selectivity assay for Bfl-1 inhibitor project, biochemical, fluorescence polarization, FITC-TR3 peptide (AID 748;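 also: plate controls were wells without compound for no effect and wells lacking Bcl-B protein for full effect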)). Settings: FP displacement of FITC-TR3 peptide from Bcl-B; at 20 µM; active compounds read high.

SMILES | displacement
CCOC(=O)c1[nH]c2c(c1C)C(=O)CC(c1ccco1)C2 (configuration not stated) | 10.9% (inactive)
Cn1c(=O)[nH]c(=O)c2c1nc(Br)n2Cc1ccccc1Cl | -0.4% (inactive)
CCSc1nc(N)c2c3c(sc2n1)CN(C)CC3 | 1.8% (inactive)
CCOc1ccc(C(c2c(C)[nH][nH]c2=O)c2c(C)[nH][nH]c2=O)cc1OC | 8.5% (inactive)
O=C(CCCN1C(=O)CCC1=O)Nc1ccccc1F | 38.1% (inactive)
COc1ccc(C)cc1NS(=O)(=O)c1cn(C)c(=O)n(C)c1=O | -4.4% (inactive)
CCOC(=O)C(C(=O)OCC)c1cc(Br)c2noc3c2c1C(=O)c1ccccc1-3 | -31.4% (inactive)
CC(=O)c1ccc(N2CCN(c3ncc(C(F)(F)F)cc3Cl)CC2)cc1 | -8.1% (inactive)
Cc1c(N2C(=O)c3ccc4c5c(ccc(c35)C2=O)CC4)c(=O)n(-c2ccccc2)n1C | 112% (active)
O/N=C/c1cccn1-c1ccc(O)cc1 | 0.9% (inactive)
O=C(Nc1ccc(N2CCCC2)cc1)C(Cl)c1ccccc1 (configuration not stated) | -13.8% (inactive)
Cc1ccc(S(=O)(=O)Cc2ccc(C(=O)N3CCN(Cc4ccccc4)CC3)o2)cc1 | 16.9% (inactive)
CC(C)CN(C(=O)COC(=O)c1cc2ccccc2oc1=O)C1CCS(=O)(=O)C1 (configuration not stated) | -8.2% (inactive)
CSc1nc(NCc2ccco2)c2c3c(sc2n1)CN(C)CC3 | 0.3% (inactive)
Cc1ccc(-c2nc3s/c(=C\c4ccco4)c(=O)n3n2)cc1 | -14.4% (inactive)
CCOC(=O)CC(N)c1ccc(OC)cc1 (configuration not stated) | 14.7% (inactive)
CC1=Nc2cccc3cccc(c23)N1 | 2.9% (inactive)
CCCC(=O)N1CCc2cc(-c3nc(N)sc3C)ccc21 | 0.7% (inactive)
Cc1c(NC(=O)c2cc(-c3ccccc3)on2)c(=O)n(-c2ccccc2)n1C | 1.8% (inactive)
O=C(COC(=O)c1cc(-c2ccco2)nc2ccccc12)NCc1ccccc1 | -3% (inactive)
O=C(C[n+]1ccc(C(=O)N/N=C/c2ccc(OCc3ccccc3)cc2)cc1)c1ccccc1 | 46.7% (inactive)

SMILES | displacement
Clc1ccc2nc(CN3CCCCC3)cn2c1 | 10.1% (inactive)
Cc1c(NS(=O)(=O)c2cccc(C(=O)NCc3ccccc3)c2)c(=O)n(-c2ccccc2)n1C | 0.4% (inactive)
Cc1cc(C)cc(OCC(=O)Nc2ccc(N3CCCC3)cc2)c1 | 17.3% (inactive)
Cc1nc(SCC(=O)NCc2ccco2)[nH]c(=O)c1C | -5.3% (inactive)
CC(C)c1nnc(NC(=O)CCN2C(=O)c3ccccc3C2=O)s1 | -5.9% (inactive)
CCCCn1c(CCC(=O)O)ccc1-c1cccs1 | 4.3% (inactive)
CC(=O)Nc1ccc(S(=O)(=O)n2nc(-c3ccc(C)cc3)nc2N)cc1 | -2.3% (inactive)
Cc1ccc(C(=O)CSc2cc(C)nc(SCC(=O)c3ccccc3)n2)cc1 | -6.6% (inactive)
CCOC(=O)c1cc2c(=O)n3cccc(C)c3nc2n(Cc2ccccc2Cl)c1=N | -0.7% (inactive)
Cc1nn(-c2ccccn2)c2c1-c1nc(N)ncc1CC2 | 6% (inactive)
CC(=O)NC12CC3CC(C1)CC(C(=O)OCC(=O)Nc1ncc(Cl)cc1Cl)(C3)C2 | 40.7% (inactive)
Cc1cc(N)ccc1-n1c(C)ccc1C | -6.6% (inactive)
O=C(OC1CCCCC1)c1ccc(NC(=O)C2CCCCC2)cc1 | 6.4% (inactive)
COc1ccc(CC(=O)OCC(=O)Nc2ncc(Cl)cc2Cl)cc1OC | 3% (inactive)
CC(C)(C)C(=O)Nc1nc(C2CCCN2S(=O)(=O)c2ccc(Cl)cc2)cs1 (configuration not stated) | -7.5% (inactive)
c1coc(-c2nc3ccccc3nc2-c2ccco2)c1 | 22% (inactive)
O=C(C1CCCN(Cc2ccncc2)C1)N1CCc2ccccc2C1 (configuration not stated) | -14.9% (inactive)
CC(=O)c1c(COC(=O)c2ccco2)nc2ccccc2[n+]1[O-] | 68.3% (active)
O=C(Nc1ccc(N2CCN(c3ccc(O)cc3)CC2)cc1)Oc1ccccc1 | -11.2% (inactive)
O=C(Nc1ccc(N2CCCCC2)cc1)c1cccnc1Cl | -16.3% (inactive)
CCn1c(SC)nc2c(c1=O)SC(C)C2 (configuration not stated) | -13.3% (inactive)

SMILES | displacement
CCN1CCc2c(sc3c2c(NCc2ccco2)nc2nnnn23)C1 | 114% (inactive)
Cc1cc(C)cc(CC2CC(=O)N(c3ccc(Cl)cn3)C2=O)c1 (configuration not stated) | -1% (inactive)
Cc1ccc(S(=O)(=O)N2CCOCC2)cc1C(=O)OCC(=O)N1c2ccccc2NC(=O)C1(C)C | 25% (inactive)
COc1c(/C=N/Nc2ccc([N+](=O)[O-])cc2[N+](=O)[O-])c(C)nn1-c1ccccc1 | -2.4% (inactive)
O=C(NCCCc1ccccc1)C1CCN(c2nnc(-n3cccc3)s2)CC1 | 6.7% (inactive)
O=C(OCC(=O)N1CCN(C(=O)c2ccco2)CC1)c1cc(-c2ccc(F)cc2)nc2ccccc12 | 8.8% (inactive)
CCCn1c(=O)c2ccccc2n2c(SCC(=O)c3ccc(F)cc3)nnc12 | -0.8% (inactive)
CCCC(=O)Nc1ccc2oc(-c3ccc(OC)c(Br)c3)nc2c1 | -48.6% (inactive)
CCC(=O)Nc1cccc(Br)c1 | -1.7% (inactive)
CC(C)(C)C1CCC2(CC1)Nc1cccc3cccc(c13)N2 | -38% (inactive)
Cc1cc2c(c(=O)n1CC1CCCO1)C(c1ccco1)C(C#N)=C(N)O2 (configuration not stated) | -1.3% (inactive)
Cc1ccc(C(=O)NC2CCCc3ccccc32)o1 (configuration not stated) | 1.5% (inactive)
Cc1oc2cc3c(C(=O)N4CCCCC4)c(C)oc3cc2c1C(=O)N1CCCCC1 | 6.1% (inactive)
O=C(Nc1ccc2nsnc2c1)N1CCCCCC1 | 1.1% (inactive)
COC(=O)c1cn(NC(=O)c2cccc(OC)c2)c(=O)c2ccccc12 | 10.2% (inactive)
O=C1C(C=Nc2ccccc2O)=C(O)c2ccccc21 | -6.7% (inactive)
c1coc(CNc2c3c(nc4ccccc24)CCC3)c1 | 26.6% (inactive)
CC1CCCN(C(=O)c2ccc3c(c2NCCO)C(=O)c2ccccc2C3=O)C1 (configuration not stated) | 37% (inactive)
Oc1ccc(C2=Nn3c(nnc3-c3ccco3)SC2)cc1O | 56.6% (active)
COCCn1c(SCC(=O)Nc2nc(C)c(Cl)cc2Cl)nc2ccccc21 | -7.3% (inactive)
